Results on seven sequences are retold here after paper PMC8384837, “Expanding the binding specificity for RNA recognition by a PUF domain”.

Common to all, as to assay: yeast three-hybrid, YBZ-1, SC-Leu-His + 0.5 mM 3-AT, 4 days
Settings in all cases: tags: N-Gal4 AD-HA kept; label: inside an RPR1-promoter hybrid RNA with tandem MS2 sites; ssRNA

One assay addresses PUM1 PUF domain R5-KAR (Homo sapiens, UniProt Q14671 828-1176, C1007K;R1008A;Q1011R). The procedure, abridged: (§1)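 Pumilio-1 PUF domain libraries, randomized (NNK) at the three base-contacting residues of each repeat, were co-expressed with matching RNA elements from a centromeric plasmid in strain YBZ-1 (LexA–MS2 coat fusion, HIS3 reporter). Transformants were plated on SC-Leu (input) and SC-Leu-His + 0.5 mM 3-AT (selection) for four days, and repeat regions were PCR-amplified and Illumina-sequenced. The interaction score is the log2 change in variant frequency from input to selection, with pseudocount 1 where absent.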

The next assay deals with PUM1 PUF domain R5-KQS (Homo sapiens, UniProt Q14671 828-1176, C1007K;R1008Q;Q1011S). The procedure, abridged:
as §1

The target of another assay is PUM1 PUF domain R5-EWF (Homo sapiens, UniProt Q14671 828-1176, C1007E;R1008W;Q1011F). The method in brief: as §1
The target of another assay is PUM1 PUF domain R5-DQE (Homo sapiens, UniProt Q14671 828-1176, C1007D;R1008Q;Q1011E). The procedure, abridged: as §1
The next assay deals with T1, PUM1 PUF domain R6-KWL (Homo sapiens, UniProt Q14671 828-1176, N1043K;Y1044W;Q1047L).
T1 sequence: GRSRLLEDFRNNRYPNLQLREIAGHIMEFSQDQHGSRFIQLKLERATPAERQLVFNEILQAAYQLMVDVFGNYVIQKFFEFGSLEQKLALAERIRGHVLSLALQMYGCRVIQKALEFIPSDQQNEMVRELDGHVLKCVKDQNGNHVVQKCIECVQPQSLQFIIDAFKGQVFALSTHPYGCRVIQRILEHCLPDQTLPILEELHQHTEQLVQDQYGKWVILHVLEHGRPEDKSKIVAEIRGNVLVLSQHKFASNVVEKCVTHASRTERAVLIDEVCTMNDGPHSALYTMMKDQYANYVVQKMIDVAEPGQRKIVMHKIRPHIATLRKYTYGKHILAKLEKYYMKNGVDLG
The procedure, abridged:
as §1

Another assay has as its target PUM1 PUF domain R7-DWE (Homo sapiens, UniProt Q14671 828-1176, S1079D;N1080W). The method in brief: as §1
Another assay has as its target PUM1 PUF domain R8-VYR (Homo sapiens, UniProt Q14671 828-1176, N1122V;Q1126R). The method in brief: as §1
A further assay concerns the target PUM1 PUF domain R3-AFP (Homo sapiens, UniProt Q14671 828-1176, C935A;R936F;Q939P). The method in brief:
as §1

Another assay addresses PUM1 PUF domain R8-HFM (Homo sapiens, UniProt Q14671 828-1176, N1122H;Y1123F;Q1126M). The method in brief:
as §1

Another assay concerns the target PUM1 PUF domain R3-WFG (Homo sapiens, UniProt Q14671 828-1176, C935W;R936F;Q939G). The procedure, abridged:
as §1

For “GGCUAGAACUAGUGGAUCCCCCGGCGCCCGGCGGCUCGAGCCCGGGUAAGUGUCAAUAGUCUGCAUGCCGCCGGGCGCCAUGCCUGCAGGUCGACUCUAGAAAACAUG”, the binding signal with PUM1 PUF domain R5-KAR is 4.29 log2 enrichment (interaction score); in the assay with PUM1 PUF domain R5-KQS, 3.98 log2 enrichment (interaction score).

For the sequence “GGCUAGAACUAGUGGAUCCCCCGGCGCCCGGCGGCUCGAGCCCGGGUAAGUGUUAAUAGUCUGCAUGCCGCCGGGCGCCAUGCCUGCAGGUCGACUCUAGAAAACAUG”, the binding signal was 2.72 log2 enrichment (interaction score) in the assay with PUM1 PUF domain R5-KAR and 3.15 log2 enrichment (interaction score) in the assay with PUM1 PUF domain R5-EWF.

Regarding “GGCUAGAACUAGUGGAUCCCCCGGCGCCCGGCGGCUCGAGCCCGGGUAAGUGUGAAUAGUCUGCAUGCCGCCGGGCGCCAUGCCUGCAGGUCGACUCUAGAAAACAUG”, the binding signal with PUM1 PUF domain R5-DQE was 3.83 log2 enrichment (interaction score).

For the sequence “GGCUAGAACUAGUGGAUCCCCCGGCGCCCGGCGGCUCGAGCCCGGGUAAGUGUAAAUAGUCUGCAUGCCGCCGGGCGCCAUGCCUGCAGGUCGACUCUAGAAAACAUG”, the binding signal is 5.66 log2 enrichment (interaction score) with PUM1 PUF domain R6-KWL; 2.44 log2 enrichment (interaction score) in the assay with PUM1 PUF domain R7-DWE; 0.39 log2 enrichment (interaction score) with PUM1 PUF domain R5-KQS; 4.52 log2 enrichment (interaction score) in the assay with PUM1 PUF domain R8-VYR; 5.95 log2 enrichment (interaction score) with PUM1 PUF domain R3-AFP.

Turning to “GGCUAGAACUAGUGGAUCCCCCGGCGCCCGGCGGCUCGAGCCCGGGUAAGCGUAAAUAGUCUGCAUGCCGCCGGGCGCCAUGCCUGCAGGUCGACUCUAGAAAACAUG”, the results for the binding signal with PUM1 PUF domain R8-VYR and with PUM1 PUF domain R8-HFM were 5.17 log2 enrichment (interaction score) and 2.95 log2 enrichment (interaction score), respectively.

For “GGCUAGAACUAGUGGAUCCCCCGGCGCCCGGCGGCUCGAGCCCGGGUAAGUGUAAGUAGUCUGCAUGCCGCCGGGCGCCAUGCCUGCAGGUCGACUCUAGAAAACAUG”, the binding signal with PUM1 PUF domain R3-WFG was 2.77 log2 enrichment (interaction score).

For “GGCUAGAACUAGUGGAUCCCCCGGCGCCCGGCGGCUCGAGCCCGGGUAAGUGUAAUUAGUCUGCAUGCCGCCGGGCGCCAUGCCUGCAGGUCGACUCUAGAAAACAUG”, the binding signal with PUM1 PUF domain R3-WFG was 2.57 log2 enrichment (interaction score).
